# High-throughput results (PubChem BioAssay)
# aGal spleen mod = inhibitors or activators of human alpha-galactosidase in spleen homogenate; P06280; human spleen homogenate, 4MU-alpha-Gal fluorescence, 40 min; Potency, µM (series often up to 80 µM), inactives show at the top dose activity change, negative = inhibition, usual class: inhibitors; 240,000 compounds, 0.008% hits;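 note: potency is the fitted concentration of half-maximal effect; 0% = enzyme with vehicle and -100% = no enzyme basal signal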
#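 Inhibition or activation of alpha-galactosidase in human spleen homogenate is scored by 4-MU fluorescence after 40 min at 37C, pH 5.0, with 1 mM substrate. AC50s come from concentration-response fitted to the Hill equation.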
# HPGD inh = HPGD (human) dehydrogenase inhibition; 150,000 compounds, 4.3% hits; purified HPGD, NADH fluorescence kinetic, PGE2 substrate; P15428; Potency, µM, without a hit: at the highest dose activity change, negative = inhibition, hits mostly inhibitors; active = well fitted inhibition curve with a large enough effect, not every such curve was filed as active; inconclusive = small, poorly fitted or top-dose-only effect, or another doubt; inactive = no such curve, though single readings can be large or run the other way; note: potency is the fitted concentration of half-maximal effect
# Target sequence (P15428 whole entry, looked up): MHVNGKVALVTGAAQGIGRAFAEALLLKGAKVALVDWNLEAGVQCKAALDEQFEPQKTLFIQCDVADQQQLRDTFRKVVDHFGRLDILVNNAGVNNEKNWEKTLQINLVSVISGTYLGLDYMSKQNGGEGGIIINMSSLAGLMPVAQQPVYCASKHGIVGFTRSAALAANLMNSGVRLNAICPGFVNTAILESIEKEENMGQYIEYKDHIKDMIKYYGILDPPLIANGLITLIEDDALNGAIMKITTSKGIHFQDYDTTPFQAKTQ
#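 20 nM HPGD preincubated 15 min at room temperature with compound in 50 mM Tris-HCl pH 8, 0.01% Tween 20. Started with 1 mM NAD+ and 30 uM prostaglandin E2; NADH fluorescence (360/450 nm) read 5 times over 30-s intervals, last minus first.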
# PNC inhibitor = blocks assembly of the perinucleolar compartment. PC3M PTB-GFP, PNC prevalence imaging, 16 h; hits give low values. activity change (PNC), negative = inhibition, % at 10 µM. 140,000 compounds, 3.1% hits;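 active = readout at or below -70, meaning at least 70% loss of cells showing the perinucleolar compartment, a nuclear body marking cancer cells; inconclusive = readout between -30 and a set limit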;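 note: plate controls were DMSO wells for no effect and camptothecin positive control wells for full effect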
#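 Read-out is percentage of cells bearing a perinucleolar compartment, from automated 20x imaging of fixed, Hoechst-stained PC3M PTB-GFP cells. Cells were seeded 4 h, then exposed 16 h to compound (23 nl of library stock) in duplicate plates.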
# ALOX12 inhib = 12-hLO (ALOX12) enzyme inhibition | P18054 | purified 12-hLO, xylenol orange hydroperoxide absorbance | Potency, µM (doses to about 57.1 µM), without a hit: at the top dose activity change, negative = inhibition, most hits filed as inhibitors | 150,000 compounds, 0.12% hits | AID 1452; note: potency is the fitted concentration of half-maximal effect; nearly all actives have a fitted effect of over 55% in size
#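 Hydroperoxide output read as Fe(III)-xylenol orange absorbance, 573-to-405 nm ratio, after 30 min reaction with 40 uM arachidonic acid. Enzyme: 150 nM purified human 12hLO, 15 min compound preincubation; 25 mM Hepes pH 7.0, room temperature.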
# GLA inh pH 4.5 = blocks human alpha-galactosidase A at pH 4.5; purified enzyme, 4-MU-alpha-Gal fluorescence, pH 4.5; activity change, negative = inhibition, % at 105 µM; 230,000 tested, under 10 active; AID 1467;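 note: 0% = full activity with enzyme and -100% = basal without enzyme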
# Target sequence (P06280 whole entry, looked up): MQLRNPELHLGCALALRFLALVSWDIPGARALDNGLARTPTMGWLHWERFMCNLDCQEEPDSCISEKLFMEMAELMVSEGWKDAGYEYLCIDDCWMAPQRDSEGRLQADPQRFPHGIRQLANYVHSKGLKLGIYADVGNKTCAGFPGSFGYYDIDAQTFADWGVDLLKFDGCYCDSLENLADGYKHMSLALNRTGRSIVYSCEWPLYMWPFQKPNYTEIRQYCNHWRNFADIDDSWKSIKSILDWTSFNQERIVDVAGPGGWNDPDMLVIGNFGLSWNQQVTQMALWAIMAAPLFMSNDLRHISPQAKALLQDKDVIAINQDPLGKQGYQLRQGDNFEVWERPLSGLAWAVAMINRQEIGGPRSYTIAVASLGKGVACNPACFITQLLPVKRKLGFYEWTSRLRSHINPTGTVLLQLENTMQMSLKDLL
# ALDH1A1 block = ALDH1A1 (human) enzyme inhibition | P00352 | Purified ALDH1A1, NADH fluorescence, propionaldehyde substrate | Potency, µM (highest dose often 75.3 µM), for the others: at the highest dose activity, negative = inhibition, hits mostly inhibitors | 220,000 compounds, 7.3% hits; active = well fitted inhibition curve with a large enough effect, not every such curve was filed as active; inconclusive = small, poorly fitted or top-dose-only effect, or another doubt; inactive = no such curve, though single readings can be large or run the other way;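 note: potency is the fitted concentration of half-maximal effect; plate controls were no enzyme wells and a reference inhibitor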
# * marks the source's active call; other numbers are inactive results; ? = inconclusive; / = no result given; [ ] = another dose, or the depositor's remark. This is a sample that favours compounds with a hit; in the whole collection about 10% have one here. Unless noted, calls come from the whole dose curve; as a rule, active = well fitted curve in the direction sought with a large enough effect; inconclusive = small, poorly fitted or top-dose-only effect, or another doubt; inactive = no such curve, though single readings can be large; an effect the other way counts as inactive or inconclusive. Unless noted, % is set by controls: 0 for no effect and ±100 for the full control effect.
SMILES,aGal spleen mod,HPGD inh,PNC inhibitor,ALOX12 inhib,GLA inh pH 4.5,ALDH1A1 block
CCOC(=O)c1[nH]c2c(c1-c1ccccc1)C(=O)CC(c1ccccc1)C2 (stereo not given),-4%,-1%,12,1%,5,11%
COCCn1c(-c2ccc(OC)cc2)cnc1SCC(=O)Nc1cccc2ccccc12,-9%,?,?,2%,-14,?
CCOCCCNC(=O)C(NC(=O)c1ccc2c(c1)OCO2)c1ccccc1 (stereo not given),5%,/,/,/,6,-4%
COc1ccc(CCNC(=S)Nc2cccc3ccccc23)cc1,1%,-8%,-2,?,-3,22µM*
COc1ccc(OCCNC(=O)c2cccc(Oc3ccc(C(F)(F)F)cc3[N+](=O)[O-])c2)cc1,2%,-20%,?,0%,-10,0%
COC(=O)c1ccc(SCC(=O)NC2CCCC2)c([N+](=O)[O-])c1,-8%,35µM*,52,-1%,1,1%
CSc1ccccc1NC(=O)c1noc2c1CCC2,-1%,?,?,-15%,-1,25µM*
CCCCNC(=S)N/N=C/c1ccc(C#N)cc1,-3%,/,/,/,-2,8%
Cc1ccc(C(=O)C2=C(O)C(=O)N(c3ncccn3)C2c2cccc(Cl)c2)o1 (stereo not given),13%,-12%,1,12%,-14,13µM*
COC(=O)CC1C(=O)NCCN1C(=O)CSc1nnc(Nc2ccc(OC)cc2)s1 (stereo not given),16%,?,31,9%,-4,25µM*
COC(=O)[C@@]1(Cc2ccccc2)[C@H]2c3cc(C(=O)N4CCCC4)n(Cc4ccc(OC)c(OC)c4)c3C[C@H]2CN1C(=O)c1ccccc1,9%,-4%,/,-3%,-7,-4%
CCn1c(SCC(=O)N2CCCc3ccccc32)nnc1-c1cccs1,4%,-2%,?,1%,-7,-8%
O=C(Cn1cnc2c(nnn2Cc2ccc(Cl)cc2)c1=O)NCc1ccco1,15%,16µM*,112,-6%,6,?
COc1ccc(C[C@H]2CN3C(=NC[C@H]3Cc3ccccc3)N2CCNC(=O)CCC2CCCCC2)cc1,0%,/,/,/,3,10µM*
C=CCOc1ccc(C2c3c(oc4ccccc4c3=O)C(=O)N2CCCN2CCOCC2)cc1 (stereo not given),3%,-8%,23,-24%,-8,18µM*
CN1C(=O)CC[C@@H]1c1cccnc1,-11%[29.1 µM],-6%,/,4%[25.6 µM],-3,-5%[20.9 µM]
O=C(CSc1nnc(-c2ccco2)c(-c2ccco2)n1)c1ccccc1,1%,/,/,/,-1,-6%
Nc1c(C(=O)c2ccccc2O)cnn1-c1ccc(S(=O)(=O)N2CCOCC2)cc1[N+](=O)[O-],1%,/,/,/,5,5%
O=C(COC(=O)COc1ccccc1[N+](=O)[O-])Nc1ccccc1Br,10%,-18%,-2,-5%,1,18µM*
COc1ccc(C2=C/C(=C\c3cccc(OC(C)=O)c3)C(=O)O2)cc1,-3%,-20%,1,-9%,3,25µM*
COc1ccccc1-c1nnc2sc(-c3cnccn3)nn12,-2%,25µM*,-20,-4%,2,?
CC1CCCCN1S(=O)(=O)c1ccc(NC(=O)c2cccc(-n3cnnn3)c2)cc1 (stereo not given),2%,22µM*,-11,-3%,1,25µM*
CCOC(=O)C1CCN(c2c(N3CCN(Cc4ccccc4)CC3)c(=O)c2=O)CC1,-2%,-24%,?,7%,3,?
O=[N+]([O-])c1cccnc1Oc1ccc(C2SCCS2)cc1,0%,/,/,/,-10,18µM*
CO/C=C\C=C/c1nnn(-c2ccc(Cl)cc2)n1,13%,-15%,-94*,-20%,6,25µM*
SMILES,aGal spleen mod,HPGD inh,PNC inhibitor,ALOX12 inhib,GLA inh pH 4.5,ALDH1A1 block
CCOC(=O)c1ccc(CC(=O)c2ccc(O)cc2O)o1,2%,-12%,?,-3%,0,?
CCOc1cc(C2CC(=O)Nc3cc(C)c(C)cc32)ccc1O (stereo not given),-5%,-2%,-139*,2%,-1,5%
Cc1cc(C)n(CC(O)CN2C(=O)NC(C)(C)C2=O)n1 (stereo not given),1%,-15%,-107*,-1%,-9,-7%
O=C1C2C3C=CC(C3)C2C(=O)N1/N=C/c1cn(Cc2ccccc2)c2ccccc12 (stereo not given),-9%,-5%,27,-5%,6,10%
CCCCC/C=C\C/C=C\C/C=C\C=C\C(O)CCCC(=O)O (stereo not given),20%,-3%,/,-3%,2,3%
Cc1ccc(NC(=O)COc2ncnc3cc([N+](=O)[O-])ccc23)cc1S(=O)(=O)N1CCOCC1,-1%,/,/,/,1,?
O=C(Nc1ccc(NC(=O)c2ccco2)nc1)c1ccccn1,6%,-24%,-24,0%,0,14µM*
CCOc1cc(C(=O)Nc2ccc3c4c(cccc24)C(=O)N3CC)cc(OCC)c1OCC,2%,-12%,18,-11%,-2,?
CCCCc1ccc(NC(=O)CC(C)(C)C)cc1,4%,14µM*,44,3%,7,10%
CC(N=Cc1cc([N+](=O)[O-])ccc1O)c1ccccc1 (stereo not given),-3%,/,/,/,-3,?
CC(=O)c1ccc(N2CCN(CC(=O)Nc3cc(C)on3)CC2)cc1,-7%,/,/,/,12,1%
O=S(=O)(CCc1ccccc1)c1nnnn1-c1ccccc1,-3%,-2%,/,/,-2,8%
Cc1cc(C)nc(NC(=O)CSc2ncccn2)n1,3%,/,/,/,6,13%
CN(N=O)c1ccc(/C=C\c2ccnc3ccccc23)cc1,/,?,/,-3%[11.4 µM],/,?
CCc1c(C)sc(NC(=O)c2cc(C(C)C)on2)c1C#N,-2%,/,/,/,4,18µM*
O=C(COc1ccccc1[N+](=O)[O-])N/N=C/c1cccs1,-1%,-8%,-96*,-2%,-11,0%
CC(=O)Nc1ccccc1-c1nc2ccc(C(=O)N3CCN(c4cccc(C)c4)C(C)C3)cc2[nH]c1=O (stereo not given),6%,-14%,?,-1%,4,-2%
COc1cccc(/C=C/C(=O)OCC(=O)NCC2CCCO2)c1 (stereo not given),1%,?,-28,5%,-6,?
CC(NC(=O)C(=O)NCCC1=CCCCC1)c1ccccc1 (stereo not given),4%,-6%,49,0%,-3,3%
CCc1ccc(NC(=O)CC2C(=O)N(c3ccc(C)cc3)C(=O)N2CCc2ccncc2)cc1 (stereo not given),-9%,/,/,/,-13,3.5µM*
CC(=O)c1ccc(NC(=O)CSc2nnc(-c3ccco3)c(-c3ccco3)n2)cc1,0%,/,/,/,-8,1.4µM*
O=C(CNc1ccccc1)N/N=C/c1ccc2c(c1)OCO2,9%,-15%,-24,-2%,-5,-5%
